According to PubChem BioAssay (NCI):
About 83,000 compounds went through this panel and 20% of them were active in at least one assay; those are over-represented in the sample as a whole.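 Activity criterion: percent growth below 10, measured after cells in 96-well plates were exposed to a single compound concentration for 48 hours.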 The source made the active and inactive calls.

These compounds were tested on SK-MEL-5 melanoma (assay: NCI-60 one-dose screen, 48 h (100 = growth as untreated, 0 = no growth, -100 = all killed)). Settings: 10 µM.
Procedure: Growth inhibition of the SK-MEL-5 human tumor cell line is measured as a screen for anti-cancer activity. Cells are grown in 96 well plates and exposed to the test compound for 48 hours. Compounds are tested at a single concentration, which is 10^-5 M for most compounds. The reported endpoint is percent growth (GI% or GIPRCNT), where numbers from 0 - 100% represent growth inhibition, and numbers from -100% - 0 represent cell death. For example, a value of 40 represents 60% growth inhibition. A value of 0 means no net growth occurred over the course of the experiment. A value of -40 indicates 40% of cells at the beginning of the experiment died by the end of the experiment. A value of -100 means all cells are dead at the end of the experiment.
NCI-60 Human Tumor Cell Lines Screen was performed using the standard one-dose NCI protocol, which is described in more detail at https://dtp.cancer.gov/discovery_development/nci-60/default.htm.
Compounds with GIPRCNT values below 10 were considered active. Activity score was based on GIPRCNT using the following formula: […]
Score is 0 for GIPRCNT values of 100 or above, 50 for GIPRCNT values of 0, and 100 for GIPRCNT values of -100.

Compound	growth
CC1(C)CNC(=O)N1	82.6% (inactive)
CCNC(=S)NN	102% (inactive)
Nc1ccc2c(c1)Cc1cc(N)c(Cl)cc1-2	93.9% (inactive)
NC(=O)c1ccc(Br)o1	102% (inactive)
Nc1nc2c(ncn2C2OC3COP(=O)(O)OC4C(COP(=O)(O)OC2C3O)OC(n2cnc3c(N)ncnc32)C4O)c(=O)[nH]1 (stereo not given)	106% (inactive)
C[C@@H]1C(=O)N(C[C@H](Cc2ccccc2)NC(=O)OCc2ccccc2)[C@]1(Cc1ccccc1)C(=O)OCc1ccccc1	13.2% (inactive)
COc1cc(-c2nc3ccc(C)cc3[nH]2)ccc1OCc1nnc(-c2ccc(CC(C)C)cc2)o1	85.7% (inactive)
Cc1ccc(NS(=O)(=O)c2ccccc2)c(NS(=O)(=O)c2ccccc2)c1	104% (inactive)
CCOC(=O)Nc1ccc2c(c1)C(=O)N(CC)c1ccccc1O2	-28% (active)
CCCCCCCOc1cccc(/C=C2/C(=O)N=C3SCCCN32)c1	63.7% (inactive)
COc1cc(C2C=C(c3ccc(Cl)c(Cl)c3)N=C3SC(C)=CN32)cc(OC)c1OC (stereo not given)	83.9% (inactive)
O=c1cc(CSc2nnc(-c3ccccc3)n2-c2ccc(F)cc2)c2ccc3ccccc3c2o1	79% (inactive)
COc1ccc(N2CCN(c3nc(-c4ccccc4)c(C#N)c(=O)[nH]3)CC2)cc1	96.4% (inactive)
COc1ccc2oc(=O)cc(C(c3ccc[nH]3)c3ccc[nH]3)c2c1	-31.4% (active)
O=C(OCC1OC(n2cc(C(F)(F)F)c(=O)[nH]c2=O)CC1OC(=O)c1ccc([N+](=O)[O-])cc1)c1ccc([N+](=O)[O-])cc1 (stereo not given)	43.2% (inactive)
O=C1NN(c2ccccc2)C(c2cccnc2)=N/C1=C\c1cccnc1	91.8% (inactive)
COc1ccc(/C(CS(=O)(=O)c2ccccc2)=N\O)cc1	95.8% (inactive)
CC(=O)Oc1c(C)c(C)c2c(c1C)CCC(C)(CC(=O)OCCCCCCCCCCC[P+](c1ccccc1)(c1ccccc1)c1ccccc1)O2 (stereo not given)	-96.7% (active)
CCn1nc(-c2ccccn2)c2cccnc2c1=S	59.3% (inactive)
O=C(NCc1cn(Cc2cccc(Oc3ccccc3)c2)nn1)c1cccnc1Nc1ccccc1	40.8% (inactive)

Compound	growth
FC(F)(F)c1ccc(-c2cnc(Br)nc2NC2CCCCCC2)cc1	17.9% (inactive)
[O-]c1c[n+](-c2ccc(Cl)cc2)no1	95.6% (inactive)
CC(C)/C(=N/O)c1ccccc1	104% (inactive)
COc1cc(NS(C)(=O)=O)ccc1Nc1c2ccc(Cl)cc2nc2c(OC)cccc12	0.832% (active)
N/C(=N\O)c1cn(C2OC(CO)C(O)C2O)c2ncnc(N)c12 (stereo not given)	-43% (active)
COc1ccc(S(=O)(=O)Nc2ccc(OCc3nnc(-c4ccc(Cl)cc4)o3)c(F)c2)cc1	15.7% (inactive)
Oc1[nH]c2ccccc2c1/C=c1/cc2c(c(-c3ccc(C(F)(F)F)cc3)n1)=Nc1ccccc1-2	57.2% (inactive)
COc1cc(-c2nc3ccccc3[nH]2)ccc1OCC(=O)N=Nc1c(O)[nH]c2ccccc12	68.9% (inactive)
CCOc1ccc2c(c1)CC[C@@H]1[C@@H]2CC[C@]2(C)[C@@H](O)[C@@H](O)C[C@@H]12	96.8% (inactive)
Nc1nsc(C(=O)c2ccc(O)cc2)n1	97.9% (inactive)
CCc1c(C(=O)NCc2c(O)ccc3cccc(O)c23)[nH]c(C)c1C(C)=O	1.58% (active)
CNCCCNCCCN1C(=O)c2ccc3c4c(ccc(c24)C1=O)C(=O)N(CCCNCc1ccccc1OC)C3=O	-94.2% (active)
COc1ccc2c(=O)cc(C(Cl)(Cl)Cl)oc2c1	-91.9% (active)
N=C(N)c1ccc(-c2ccc(-c3ccccc3)s2)cc1F	-97% (active)
CCN(CC)CCCOC(=O)Nc1ccccc1Cl	105% (inactive)
COc1cc([C@@H]2c3cc4c(cc3[C@H](SC(=N)N)[C@H]3COC(=O)[C@H]23)OCO4)cc(OC)c1OC	-29.6% (active)
CC[C@@]1(C(N)=O)CC2C=CC1C2 (stereo not given in full)	106% (inactive)
C=C1C(=O)O[C@H]2[C@H]1CC/C(COC(=O)OCCCCCOC(=O)OC/C1=C/CC[C@@]3(C)O[C@H]3[C@H]3OC(=O)C(=C)[C@@H]3CC1)=C\CC[C@@]1(C)O[C@@H]21	-78.8% (active)
NC(=O)C1CCCN(Cc2c[nH]c3ccccc23)C1 (stereo not given)	99.6% (inactive)
Cc1ccc(-c2cc(-c3cccc(Nc4ccnc5cc(Cl)ccc45)c3)nc3nc(N)[nH]c(=O)c23)cc1	99% (inactive)
